GDH-TPI counter-1: GDH-TPI coupled enzyme inhibition counter-screen; GDH-TPI coupled enzyme counterscreen, NADH absorbance; inhibition, % at 4.8 µM; 1.2% of 360,000 active; in the data active = inhibition above about 30%;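 also: 0% = DMSO wells and 100% = wells lacking the enzyme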
BioA inh: inhibitors of Mycobacterium tuberculosis BioA enzyme; purified M. tuberculosis BioA enzyme, plate reader; AID 602481; inhibition, % at 9.99 µM; 0.096% of 360,000 active; in the data active = inhibition above about 40%
Mtb FBA inh: inhibits M. tuberculosis FBA enzyme; P9WQA3; purified M. tuberculosis FBA, fluorescence read-out; inhibition, % at 1 µM; 2.3% of 360,000 active; AID 588726;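 also: 0% = vehicle and 100% = reference inhibitor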
Target sequence (P9WQA3 whole entry, looked up): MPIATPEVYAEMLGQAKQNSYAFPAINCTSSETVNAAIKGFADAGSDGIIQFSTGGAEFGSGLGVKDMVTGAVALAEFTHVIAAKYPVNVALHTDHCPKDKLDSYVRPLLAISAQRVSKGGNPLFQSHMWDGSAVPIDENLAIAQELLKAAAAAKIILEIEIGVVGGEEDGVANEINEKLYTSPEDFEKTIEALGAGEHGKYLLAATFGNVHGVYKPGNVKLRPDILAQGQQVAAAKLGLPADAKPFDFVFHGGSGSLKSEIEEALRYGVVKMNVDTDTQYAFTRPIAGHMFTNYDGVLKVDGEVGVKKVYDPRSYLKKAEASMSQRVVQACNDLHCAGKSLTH
SARS 3CLpro inh: SARS-CoV 3CLpro protease inhibition. P0C6X7. inhibition, % at 6 µM. 0.14% of 290,000 active. recombinant SARS-CoV 3CLpro, quenched FRET peptide cleavage; in the data active = inhibition above about 12%
FadD28 FP inh: blocks FadD28 binding to the bisubstrate probe; inhibition, % at 12.5 µM; 0.22% of 360,000 active; fluorescence polarization; AID 588549; in the data active = inhibition above about 8.5%, passing the limit was not always enough
Mtb FBA confirm: Mtb FBA inhibition, confirmed; shares compounds with Mtb FBA inh; inhibition, % at 1 µM; AID 651616; 78% of 5,600 active; purified M. tuberculosis FBA, fluorescence read-out;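 also: 0% = vehicle wells and 100% = reference inhibitor wells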
GDH-TPI counter-2: inhibits GDH-TPI coupling enzymes, flagging Mtb FBA hits; shares compounds with Mtb FBA inh; inhibition, % at 1 µM; 81% of 5,600 active; GDH-TPI coupled enzyme counterscreen, fluorescence; in the data active = inhibition above about 10%
* hit, by the source's call; . = no result given; + = active, no number. In the library only some 3.1% were active in any assay of this set; here they are far more common. Rule as the data show it, unless noted: active = inhibition above about 27%; inactive = the rest.

SMILES	GDH-TPI counter-1	BioA inh	Mtb FBA inh	SARS 3CLpro inh	FadD28 FP inh	Mtb FBA confirm	GDH-TPI counter-2
Cc1nn(C)c2nc(-c3cccs3)cc(C(F)(F)F)c12	12	.	12	3	1	.	.
Nc1c(C(=O)Nc2ccccc2)sc2nc(N3CCOCC3)c3c(c12)CCCC3	22	0	51*	.	-1	158*	160*
CCC(=O)N(C)C[C@H]1Oc2cc(-c3ccc(OC)cc3)ccc2S(=O)(=O)N([C@H](C)CO)C[C@H]1C	.	3	.	.	.	.	.
CCOc1ccc(NC(=O)c2sc3nc(N4CCOCC4)c4c(c3c2N)CCCC4)cc1	18	.	16	2	-2	.	.
Cc1c(C)c2ccc(O[C@@H]3O[C@H](CO)[C@H](O)[C@H](O)[C@H]3O)cc2oc1=O	10	-3	38*	0	1	53*	42*
Cn1c(=O)c2c(ncn2CC(=O)N/N=C/C(Cl)=C/c2ccccc2)n(C)c1=O	14	.	0	7	0	.	.
OC[C@@H]1CCCN1Cc1cn(-c2ccccc2)nc1-c1ccc2c(c1)OCO2	23	4	29*	-2	-2	54*	35*
C[C@@H]1CN([C@H](C)CO)C(=O)c2cc(NC(=O)CCC(F)(F)F)ccc2O[C@@H](C)CCCCO[C@@H]1CN(C)Cc1ccc(C(=O)O)cc1	.	0	.	.	.	.	.
COc1ccc(-c2cn3cc(C(=O)NN)ccc3n2)cc1	4	.	42*	-3	-7	89*	78*
COc1cccc(-c2ccc3c(c2)[C@H]2[C@H](CCN2C(=O)C2CCC2)[C@H](CO)N3)c1	.	6	.	.	.	.	.
CCCCCc1cc(O)c2c(C)cc(=O)oc2c1	22	-2	3	4	-1	.	.
Cc1ccc2nc(-c3ccc(NC(=S)NC(=O)CC(C)C)cc3)sc2c1	7	-3	5	-2	-2	.	.
CNC(=O)C[C@H]1CC[C@H]2[C@H](COc3ccc(NC(=O)Nc4cccc(F)c4)cc3C(=O)N2C)O1	.	14	.	.	.	.	.
CC(=O)c1ccc(/C=C/c2nc3ccccc3n2C)o1	8	5	46*	6	-5	25	17*
C[C@@H]1CN([C@@H](C)CO)C(=O)c2cc(C#CC3CC3)cnc2O[C@@H]1CN(C)S(C)(=O)=O	.	0	.	.	.	.	.
CC(C)[C@H](NC(=O)C1CC(=O)N(c2ccc3c(c2)OCCO3)C1)C(=O)NC1CCCC1 (some centres not stated)	-3	1	96*	-9	-1	+	+
CC(=O)OC[C@H]1O[C@@H](Sc2cccc3cccnc23)[C@H](OC(C)=O)[C@@H](OC(C)=O)[C@H]1OC(C)=O	-1	-1	35*	-6	-2	67*	83*
C=CCn1c2ccccc2c(=O)c2cc(C#Cc3cc(OC)cc(OC)c3)ccc21	31*	-4	56*	.	-1	10	7
O=C1c2ccc(-c3ccc4c(c3)C(=O)N(CCCO)C4=O)cc2C(=O)N1CCCO	2	2	36*	4	-2	9	-5
CN1CCSc2ccc(C(=O)NCc3cccc(Br)c3)cc21	-2	0	66*	-1	-3	51*	35*
CCCc1cc(NCc2ccccn2)n2c(nc3ccccc32)c1C#N	4	.	50*	1	-4	86*	68*
Cc1ccc2occ(/C=N/O)c(=O)c2c1	1	0	1	-3	-2	.	.
COc1cccc(-n2c(SCC(=O)N3CCOCC3)nnc2-c2c[nH]c3ccccc23)c1	11	-1	5	-1	-3	.	.
C[C@H]1CN([C@@H](C)CO)C(=O)c2cc(-c3cccc(F)c3)cnc2O[C@H]1CN(C)Cc1cccnc1	.	9	.	.	.	.	.
O=C(NCCCSc1ccccc1)c1cc(Cl)ccc1O	9	1	36*	4	0	68*	48*
SMILES	GDH-TPI counter-1	BioA inh	Mtb FBA inh	SARS 3CLpro inh	FadD28 FP inh	Mtb FBA confirm	GDH-TPI counter-2
O=C(C[C@@H]1C[C@@H]2c3cc(NC(=O)Nc4ccc(C(F)(F)F)cc4)ccc3O[C@@H]2[C@H](CO)O1)NCCc1ccccc1	.	-2	.	.	.	.	.
O=C(NCCCN1CCOCC1)c1cc(-c2ccco2)nc2ccccc12	16	-2	89*	.	-2	115*	75*
COCC(=O)Nc1ccc2c(c1)C(=O)N(C)[C@@H]1CC[C@H](CC(=O)NCc3ccccc3)O[C@@H]1CO2	.	5	.	.	.	.	.
C[C@@H]1CCCCO[C@@H](CN(C)Cc2ccc(C(F)(F)F)cc2)[C@H](C)CN([C@H](C)CO)C(=O)c2cc(NS(=O)(=O)c3ccccc3)ccc2O1	.	1	.	.	.	.	.
CCOC(=O)Cc1cc(=O)n2[nH]c(-c3ccccc3)cc2n1	4	0	22	-1	-3	.	.
COc1ccc2c(c1)CCc1cnc(N)nc1-2	30	-1	106*	-4	0	-3	-2
Cc1cn2nc(N)c3ccccc3c2n1	1	-1	42*	-1	1	+	+
CC1(C(=O)Nc2ccc3c(c2)OCO3)Cc2c(-c3ccccc3)ccnc2O1 (configuration not stated)	7	3	0	.	0	.	.
CCN1C(=O)[C@H]2[C@@H](c3ccc(-c4ccc(OC)cc4)cc3)N[C@@](C)(C(=O)OC)[C@H]2C1=O	13	-1	100*	.	0	135*	94*
COc1ccc(-c2oc3ccccc3c2C(=O)OCc2ccccc2OC)cc1	31*	-4	73*	1	-1	-7	-8
Cc1ccccc1OCC(=O)N/N=C/c1cn(Cc2ccccc2)c2ccccc12	9	1	-1	0	-1	.	.
CCCCn1nc2cc(C(=O)NCC34CC5CC(CC(C5)C3)C4)ccc2c1OC	8	-1	31*	4	0	57*	43*
C[C@H](CO)N1C[C@H](C)[C@H](CN(C)C(=O)c2ccccc2)OCCCC[C@H](C)Oc2ccc(NC(=O)Nc3ccc(C(F)(F)F)cc3)cc2C1=O	.	0	.	.	.	.	.
Cc1cc(=O)oc2c(C)c(OCC(=O)N3CCN(Cc4ccccc4)CC3)ccc12	15	3	27*	-7	-2	147*	100*
